Columns and labels:
Experiment in all cases: DAPPL (digital affinity profiling via proximity ligation, sequencing); 10 mM Tris-HCl pH 7.5, 50 mM NaCl, 1 mM DTT, 4% glycerol, room temperature, 30 min; GST-TFs on glutathione beads, 16-mer random dsDNA library, 0.1% formaldehyde crosslink after washing; high values mean tight binding
Conditions in all cases: protein: recombinant; tags: N-terminal GST; dsDNA, one strand shown
FLI1 = molecular target: T1, FLI1 (Homo sapiens, UniProt Q01543 1-452)
T1 sequence: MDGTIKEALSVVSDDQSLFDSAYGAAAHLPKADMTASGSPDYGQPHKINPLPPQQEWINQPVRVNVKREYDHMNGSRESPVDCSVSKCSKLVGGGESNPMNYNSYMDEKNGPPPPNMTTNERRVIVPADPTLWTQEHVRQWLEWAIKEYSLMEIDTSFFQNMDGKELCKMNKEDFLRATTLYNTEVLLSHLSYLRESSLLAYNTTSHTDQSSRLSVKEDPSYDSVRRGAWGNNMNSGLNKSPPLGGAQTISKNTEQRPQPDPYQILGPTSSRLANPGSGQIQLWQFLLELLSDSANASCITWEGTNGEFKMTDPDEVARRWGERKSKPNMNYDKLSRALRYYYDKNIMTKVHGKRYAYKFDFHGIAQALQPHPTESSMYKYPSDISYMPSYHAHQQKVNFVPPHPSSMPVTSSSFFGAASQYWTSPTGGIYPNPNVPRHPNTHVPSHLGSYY
How it was run: (§1)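 After expression in yeast as GST fusions, human transcription factors were bound to glutathione beads, DNA-barcoded and mixed with a tag-only sample. The pools were incubated with 200 nmole of a 16-mer random double-stranded DNA library in Tris/NaCl/DTT/glycerol buffer (30 min, room temperature), washed and crosslinked with 0.1% formaldehyde. Proximity ligation with BsaI/T4 ligase ran for 1 h at 37 °C, before PCR amplification and sequencing on an Illumina NextSeq500. Binding signal is a hexamer's read frequency for a factor divided by its frequency for the tag-only sample.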

GABPA = molecular target: T2, GABPA (Homo sapiens, UniProt Q06546 1-454)
T2 sequence: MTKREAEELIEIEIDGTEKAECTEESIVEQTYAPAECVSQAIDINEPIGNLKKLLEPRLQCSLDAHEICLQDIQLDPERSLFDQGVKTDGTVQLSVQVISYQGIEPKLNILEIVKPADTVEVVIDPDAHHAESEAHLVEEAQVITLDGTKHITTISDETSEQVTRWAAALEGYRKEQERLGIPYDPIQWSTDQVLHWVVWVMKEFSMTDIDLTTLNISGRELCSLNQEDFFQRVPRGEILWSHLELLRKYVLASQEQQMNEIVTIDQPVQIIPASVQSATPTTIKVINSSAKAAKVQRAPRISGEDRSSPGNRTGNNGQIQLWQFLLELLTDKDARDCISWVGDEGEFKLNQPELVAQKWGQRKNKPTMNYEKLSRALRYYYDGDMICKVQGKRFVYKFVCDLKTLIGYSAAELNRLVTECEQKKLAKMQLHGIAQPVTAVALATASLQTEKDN
How it was run: as §1

ERG = molecular target: T3, ERG (Homo sapiens, UniProt P11308 1-479)
T3 sequence: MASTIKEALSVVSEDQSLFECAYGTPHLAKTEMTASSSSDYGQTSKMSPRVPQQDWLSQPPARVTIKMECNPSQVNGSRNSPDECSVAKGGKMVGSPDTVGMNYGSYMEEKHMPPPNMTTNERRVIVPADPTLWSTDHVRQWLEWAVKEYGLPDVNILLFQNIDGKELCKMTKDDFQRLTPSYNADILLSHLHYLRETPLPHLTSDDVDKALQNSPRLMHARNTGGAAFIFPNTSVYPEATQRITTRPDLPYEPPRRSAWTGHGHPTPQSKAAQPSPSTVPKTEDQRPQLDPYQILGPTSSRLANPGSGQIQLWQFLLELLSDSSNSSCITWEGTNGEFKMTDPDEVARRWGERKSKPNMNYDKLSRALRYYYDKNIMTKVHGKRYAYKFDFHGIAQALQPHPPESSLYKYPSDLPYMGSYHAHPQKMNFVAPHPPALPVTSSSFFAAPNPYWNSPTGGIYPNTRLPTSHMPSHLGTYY
How it was run: as §1

ELF1 = ELF1 (Homo sapiens, UniProt P32519 1-619)
Sequence of ELF1 (P32519 whole entry): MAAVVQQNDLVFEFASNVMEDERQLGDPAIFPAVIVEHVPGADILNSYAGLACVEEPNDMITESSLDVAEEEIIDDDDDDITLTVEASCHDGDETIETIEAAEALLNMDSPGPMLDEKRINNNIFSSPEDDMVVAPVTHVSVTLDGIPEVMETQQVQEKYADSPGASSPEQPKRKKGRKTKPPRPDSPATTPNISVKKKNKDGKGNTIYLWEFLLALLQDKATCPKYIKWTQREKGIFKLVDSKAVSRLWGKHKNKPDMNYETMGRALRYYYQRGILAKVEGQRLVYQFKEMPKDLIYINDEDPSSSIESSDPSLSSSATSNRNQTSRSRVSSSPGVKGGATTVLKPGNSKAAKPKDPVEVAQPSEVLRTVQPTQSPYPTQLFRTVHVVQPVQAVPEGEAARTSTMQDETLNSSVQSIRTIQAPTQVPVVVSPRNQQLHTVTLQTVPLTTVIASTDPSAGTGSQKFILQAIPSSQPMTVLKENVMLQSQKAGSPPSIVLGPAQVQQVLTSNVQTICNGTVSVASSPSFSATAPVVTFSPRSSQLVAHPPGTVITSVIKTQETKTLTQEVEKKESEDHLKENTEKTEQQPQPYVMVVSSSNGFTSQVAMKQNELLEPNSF
How it was run: as §1

EHF = molecular target: T4, EHF (Homo sapiens, UniProt Q9NZC4 1-300)
T4 sequence: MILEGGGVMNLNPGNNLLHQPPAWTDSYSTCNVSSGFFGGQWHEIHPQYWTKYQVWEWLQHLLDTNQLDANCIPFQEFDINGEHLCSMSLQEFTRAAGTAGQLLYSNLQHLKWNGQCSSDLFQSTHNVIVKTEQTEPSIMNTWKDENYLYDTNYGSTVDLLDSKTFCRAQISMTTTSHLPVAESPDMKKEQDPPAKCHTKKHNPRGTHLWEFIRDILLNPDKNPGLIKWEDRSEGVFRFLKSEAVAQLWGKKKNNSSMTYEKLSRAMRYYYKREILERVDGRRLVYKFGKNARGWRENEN
How it was run: as §1

SPI1 = SPI1 (Homo sapiens, UniProt P17947 1-270)
How it was run: as §1

SPIB = SPIB (Homo sapiens, UniProt Q01892 1-262)
Sequence of SPIB (Q01892 whole entry): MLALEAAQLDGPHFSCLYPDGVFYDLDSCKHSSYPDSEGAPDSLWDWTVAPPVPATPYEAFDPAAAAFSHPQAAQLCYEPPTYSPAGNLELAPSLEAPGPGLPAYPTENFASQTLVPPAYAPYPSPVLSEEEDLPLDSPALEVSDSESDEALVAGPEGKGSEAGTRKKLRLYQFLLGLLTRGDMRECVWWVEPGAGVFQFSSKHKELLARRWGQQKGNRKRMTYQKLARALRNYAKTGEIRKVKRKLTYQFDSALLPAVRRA
How it was run: as §1

ETV5 = ETV5 (Homo sapiens, UniProt P41161 1-510)
Sequence of ETV5 (P41161 whole entry): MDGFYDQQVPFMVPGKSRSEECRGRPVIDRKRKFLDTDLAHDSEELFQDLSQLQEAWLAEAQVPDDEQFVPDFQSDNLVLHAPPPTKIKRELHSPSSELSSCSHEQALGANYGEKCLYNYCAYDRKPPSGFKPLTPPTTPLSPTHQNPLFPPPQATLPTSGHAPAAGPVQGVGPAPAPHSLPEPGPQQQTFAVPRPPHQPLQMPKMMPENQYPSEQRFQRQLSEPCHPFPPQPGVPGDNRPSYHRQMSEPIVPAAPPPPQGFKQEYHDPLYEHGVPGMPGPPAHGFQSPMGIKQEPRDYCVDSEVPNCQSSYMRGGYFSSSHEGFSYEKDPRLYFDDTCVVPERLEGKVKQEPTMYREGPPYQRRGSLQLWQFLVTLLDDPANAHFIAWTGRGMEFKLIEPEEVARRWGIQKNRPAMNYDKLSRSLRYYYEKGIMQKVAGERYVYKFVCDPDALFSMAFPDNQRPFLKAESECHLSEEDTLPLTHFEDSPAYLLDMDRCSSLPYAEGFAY
How it was run: as §1

SPIC = molecular target: T5, SPIC (Homo sapiens, UniProt Q8N5J4 1-248)
T5 sequence: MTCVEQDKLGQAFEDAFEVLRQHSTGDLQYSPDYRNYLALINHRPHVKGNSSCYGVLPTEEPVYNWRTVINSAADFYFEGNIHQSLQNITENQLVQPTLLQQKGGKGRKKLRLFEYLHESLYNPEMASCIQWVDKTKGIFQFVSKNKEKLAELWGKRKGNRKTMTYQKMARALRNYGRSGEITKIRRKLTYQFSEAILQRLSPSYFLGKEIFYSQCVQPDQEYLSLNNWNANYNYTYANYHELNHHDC
How it was run: as §1

ELF4 = ELF4 (Homo sapiens, UniProt Q99607 1-663)
Sequence of ELF4 (Q99607 whole entry): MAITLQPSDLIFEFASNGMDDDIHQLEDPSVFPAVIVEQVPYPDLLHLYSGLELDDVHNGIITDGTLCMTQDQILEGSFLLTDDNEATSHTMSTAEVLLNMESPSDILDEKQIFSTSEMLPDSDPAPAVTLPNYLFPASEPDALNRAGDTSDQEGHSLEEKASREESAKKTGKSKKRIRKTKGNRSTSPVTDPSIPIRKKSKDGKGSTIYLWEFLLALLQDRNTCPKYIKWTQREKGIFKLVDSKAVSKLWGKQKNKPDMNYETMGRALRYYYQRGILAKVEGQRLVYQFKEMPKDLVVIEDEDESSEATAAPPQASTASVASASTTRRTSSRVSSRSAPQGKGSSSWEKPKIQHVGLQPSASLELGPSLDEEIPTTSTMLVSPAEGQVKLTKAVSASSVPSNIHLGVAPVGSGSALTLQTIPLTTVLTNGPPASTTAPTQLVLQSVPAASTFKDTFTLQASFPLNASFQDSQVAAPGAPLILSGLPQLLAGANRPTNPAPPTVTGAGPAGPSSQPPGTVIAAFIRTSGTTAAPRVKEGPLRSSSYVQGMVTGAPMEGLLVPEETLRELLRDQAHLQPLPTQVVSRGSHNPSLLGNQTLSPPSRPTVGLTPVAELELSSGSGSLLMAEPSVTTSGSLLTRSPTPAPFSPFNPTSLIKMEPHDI
How it was run: as §1

ETV1 = ETV1 (Homo sapiens, UniProt P50549 1-477)
Sequence of ETV1 (P50549 whole entry): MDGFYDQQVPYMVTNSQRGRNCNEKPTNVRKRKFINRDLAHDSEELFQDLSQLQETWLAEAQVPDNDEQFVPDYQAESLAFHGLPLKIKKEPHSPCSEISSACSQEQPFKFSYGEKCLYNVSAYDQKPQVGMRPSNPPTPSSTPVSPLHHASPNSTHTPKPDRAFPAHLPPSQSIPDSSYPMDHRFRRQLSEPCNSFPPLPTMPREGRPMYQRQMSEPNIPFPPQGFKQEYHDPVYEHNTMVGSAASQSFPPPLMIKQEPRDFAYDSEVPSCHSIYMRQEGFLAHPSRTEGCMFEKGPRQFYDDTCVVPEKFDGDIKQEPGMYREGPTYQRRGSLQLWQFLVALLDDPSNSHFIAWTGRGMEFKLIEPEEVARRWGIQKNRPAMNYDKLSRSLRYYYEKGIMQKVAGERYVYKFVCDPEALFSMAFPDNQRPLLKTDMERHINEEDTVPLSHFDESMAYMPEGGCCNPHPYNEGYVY
How it was run: as §1

ERF = molecular target: T6, ERF (Homo sapiens, UniProt P50548 1-548)
T6 sequence: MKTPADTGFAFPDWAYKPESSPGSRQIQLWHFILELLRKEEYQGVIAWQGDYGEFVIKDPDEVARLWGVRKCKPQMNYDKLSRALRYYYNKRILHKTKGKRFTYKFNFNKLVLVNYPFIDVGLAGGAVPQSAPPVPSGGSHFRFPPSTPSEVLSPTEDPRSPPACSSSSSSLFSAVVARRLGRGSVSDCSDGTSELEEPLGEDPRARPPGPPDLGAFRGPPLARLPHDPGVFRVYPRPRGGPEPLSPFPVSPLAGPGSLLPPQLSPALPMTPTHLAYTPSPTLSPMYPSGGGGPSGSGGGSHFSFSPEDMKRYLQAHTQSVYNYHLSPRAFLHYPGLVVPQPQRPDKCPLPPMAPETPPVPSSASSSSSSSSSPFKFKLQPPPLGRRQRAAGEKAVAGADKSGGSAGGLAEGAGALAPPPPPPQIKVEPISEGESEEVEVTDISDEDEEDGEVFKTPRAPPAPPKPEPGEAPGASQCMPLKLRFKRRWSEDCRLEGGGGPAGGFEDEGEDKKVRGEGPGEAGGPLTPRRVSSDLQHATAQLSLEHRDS
How it was run: as §1

ETV3L = molecular target: T7, ETV3L (Homo sapiens, UniProt Q6ZN32 1-361)
T7 sequence: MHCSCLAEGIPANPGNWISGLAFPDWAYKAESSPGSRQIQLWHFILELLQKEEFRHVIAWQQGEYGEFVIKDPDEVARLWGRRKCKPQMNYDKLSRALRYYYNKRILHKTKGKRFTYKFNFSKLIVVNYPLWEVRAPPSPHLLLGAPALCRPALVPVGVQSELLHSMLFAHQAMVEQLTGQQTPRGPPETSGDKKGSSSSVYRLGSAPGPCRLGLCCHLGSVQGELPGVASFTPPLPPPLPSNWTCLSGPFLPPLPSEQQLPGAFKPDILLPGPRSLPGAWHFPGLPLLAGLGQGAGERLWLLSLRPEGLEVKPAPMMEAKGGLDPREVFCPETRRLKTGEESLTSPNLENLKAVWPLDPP
How it was run: as §1

ETS2 = molecular target: T8, ETS2 (Homo sapiens, UniProt P15036 1-469)
T8 sequence: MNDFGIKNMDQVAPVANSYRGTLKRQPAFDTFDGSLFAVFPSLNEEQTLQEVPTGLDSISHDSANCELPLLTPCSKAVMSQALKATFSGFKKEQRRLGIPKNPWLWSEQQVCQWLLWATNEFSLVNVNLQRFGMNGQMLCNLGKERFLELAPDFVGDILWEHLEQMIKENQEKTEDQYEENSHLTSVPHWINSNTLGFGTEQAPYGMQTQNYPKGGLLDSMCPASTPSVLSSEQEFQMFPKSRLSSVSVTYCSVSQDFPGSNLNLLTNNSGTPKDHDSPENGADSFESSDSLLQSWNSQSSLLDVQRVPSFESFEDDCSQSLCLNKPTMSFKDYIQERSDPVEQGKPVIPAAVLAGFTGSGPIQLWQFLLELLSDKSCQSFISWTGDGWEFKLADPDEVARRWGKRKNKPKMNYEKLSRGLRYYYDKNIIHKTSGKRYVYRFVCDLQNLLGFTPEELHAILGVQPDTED
How it was run: as §1

SPDEF = molecular target: T9, SPDEF (Homo sapiens, UniProt O95238 1-335)
T9 sequence: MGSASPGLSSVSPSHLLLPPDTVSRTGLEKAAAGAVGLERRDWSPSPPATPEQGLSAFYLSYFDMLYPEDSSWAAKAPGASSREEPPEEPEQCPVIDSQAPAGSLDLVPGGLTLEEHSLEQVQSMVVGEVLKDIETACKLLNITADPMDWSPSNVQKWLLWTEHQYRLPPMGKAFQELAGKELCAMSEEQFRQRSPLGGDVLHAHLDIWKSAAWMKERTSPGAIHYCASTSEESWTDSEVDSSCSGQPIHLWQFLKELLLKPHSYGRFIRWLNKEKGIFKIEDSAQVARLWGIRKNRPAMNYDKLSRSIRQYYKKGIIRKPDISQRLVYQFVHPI
How it was run: as §1

Question: How did the binding signal (FLI1) turn out when TGTGGT was run?
Answer: 1.08 fold enrichment (6-mer frequency, TF over GST control)

Question: And the binding signal (GABPA)?
Answer: 1.09 fold enrichment (6-mer frequency, TF over GST control)

Question: What about the binding signal (ERG) of the same sequence?
Answer: 1.07 fold enrichment (6-mer frequency, TF over GST control)

Question: What about the binding signal (ELF1) of the same sequence?
Answer: 1.01 fold enrichment (6-mer frequency, TF over GST control)

Question: And the binding signal (EHF)?
Answer: 1.08 fold enrichment (6-mer frequency, TF over GST control)

Question: What about the binding signal (SPI1) of the same sequence?
Answer: 1.05 fold enrichment (6-mer frequency, TF over GST control)

Question: And the binding signal (SPIB)?
Answer: 1.16 fold enrichment (6-mer frequency, TF over GST control)

Question: And the binding signal (ETV5)?
Answer: 1.04 fold enrichment (6-mer frequency, TF over GST control)

Question: And the binding signal (SPIC)?
Answer: 1.02 fold enrichment (6-mer frequency, TF over GST control)

Question: What about the binding signal (ELF4) of the same sequence?
Answer: 1.04 fold enrichment (6-mer frequency, TF over GST control)

Question: And the binding signal (ETV1)?
Answer: 1.01 fold enrichment (6-mer frequency, TF over GST control)

Question: And the binding signal (ERF)?
Answer: 1.06 fold enrichment (6-mer frequency, TF over GST control)

Question: And the binding signal (ETV3L)?
Answer: 1.04 fold enrichment (6-mer frequency, TF over GST control)

Question: And the binding signal (ETS2)?
Answer: 1.05 fold enrichment (6-mer frequency, TF over GST control)

Question: And the binding signal (SPDEF)?
Answer: 1.07 fold enrichment (6-mer frequency, TF over GST control)

— paper PMC7862700, “An all-to-all approach to the identification of sequence-specific readers for epigenetic DNA modifications on cytosine”
